# Results from the supplement of paper PMC9446081.
# ± gives the standard deviation of the averaged measurements.
# Columns and labels:
# Test in all cases: relative enzymatic activity vs untreated control (fraction); higher = less inhibition
# Settings in all cases: 100 µM; incubation time: 2 h at 37 C
# DNA gyrase = test system: DNA gyrase
# Description: (§1)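 In vitro enzymatic inhibition assays (ProFoldin kits) for 12 purified essential E. coli enzymes or complexes, each treated with 218 active antibacterial compounds at 100 µM for 2 h at 37°C. Read-outs were fluorescence or absorbance (phosphate detection, dye binding), converted to activity via standard curves and expressed relative to untreated DMSO controls.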
# DNA helicase = DNA helicase (UniProt P0ACB1)
# DNA helicase, sequence (P0ACB1 whole entry): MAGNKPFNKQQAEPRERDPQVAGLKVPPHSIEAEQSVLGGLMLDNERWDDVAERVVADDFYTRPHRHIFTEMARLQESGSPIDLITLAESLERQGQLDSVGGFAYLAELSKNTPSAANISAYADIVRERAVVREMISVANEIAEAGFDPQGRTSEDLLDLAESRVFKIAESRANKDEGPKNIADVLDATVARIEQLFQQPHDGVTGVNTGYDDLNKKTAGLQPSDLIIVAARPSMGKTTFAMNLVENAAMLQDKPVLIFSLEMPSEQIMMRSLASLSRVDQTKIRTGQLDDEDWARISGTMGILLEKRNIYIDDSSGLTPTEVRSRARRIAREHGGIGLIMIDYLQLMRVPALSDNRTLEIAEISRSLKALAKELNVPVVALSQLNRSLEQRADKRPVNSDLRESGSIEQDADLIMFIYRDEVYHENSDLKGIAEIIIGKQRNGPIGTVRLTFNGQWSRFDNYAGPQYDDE
# Description: as §1
# DNA ligase = DNA ligase (UniProt B1XA82)
# DNA ligase, sequence (B1XA82 whole entry): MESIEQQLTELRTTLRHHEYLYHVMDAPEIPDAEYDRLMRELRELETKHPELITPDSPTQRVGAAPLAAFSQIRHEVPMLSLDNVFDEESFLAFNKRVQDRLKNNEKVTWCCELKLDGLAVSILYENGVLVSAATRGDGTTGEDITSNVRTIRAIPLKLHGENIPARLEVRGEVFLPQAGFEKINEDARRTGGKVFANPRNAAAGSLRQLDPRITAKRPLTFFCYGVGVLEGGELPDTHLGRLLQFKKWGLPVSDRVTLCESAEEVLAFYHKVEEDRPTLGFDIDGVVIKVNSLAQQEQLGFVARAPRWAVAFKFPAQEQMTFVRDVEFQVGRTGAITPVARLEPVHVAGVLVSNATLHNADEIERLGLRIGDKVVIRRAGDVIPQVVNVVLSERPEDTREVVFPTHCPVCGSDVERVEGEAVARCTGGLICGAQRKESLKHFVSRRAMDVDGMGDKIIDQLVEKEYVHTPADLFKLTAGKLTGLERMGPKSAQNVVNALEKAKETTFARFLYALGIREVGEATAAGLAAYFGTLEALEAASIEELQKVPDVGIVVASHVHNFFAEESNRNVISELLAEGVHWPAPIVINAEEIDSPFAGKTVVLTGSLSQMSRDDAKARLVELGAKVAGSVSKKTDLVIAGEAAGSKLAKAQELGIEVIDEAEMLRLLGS
# Description: as §1
# DNA polymerase = DNA polymerase (UniProt P10443)
# DNA polymerase, sequence (P10443 whole entry): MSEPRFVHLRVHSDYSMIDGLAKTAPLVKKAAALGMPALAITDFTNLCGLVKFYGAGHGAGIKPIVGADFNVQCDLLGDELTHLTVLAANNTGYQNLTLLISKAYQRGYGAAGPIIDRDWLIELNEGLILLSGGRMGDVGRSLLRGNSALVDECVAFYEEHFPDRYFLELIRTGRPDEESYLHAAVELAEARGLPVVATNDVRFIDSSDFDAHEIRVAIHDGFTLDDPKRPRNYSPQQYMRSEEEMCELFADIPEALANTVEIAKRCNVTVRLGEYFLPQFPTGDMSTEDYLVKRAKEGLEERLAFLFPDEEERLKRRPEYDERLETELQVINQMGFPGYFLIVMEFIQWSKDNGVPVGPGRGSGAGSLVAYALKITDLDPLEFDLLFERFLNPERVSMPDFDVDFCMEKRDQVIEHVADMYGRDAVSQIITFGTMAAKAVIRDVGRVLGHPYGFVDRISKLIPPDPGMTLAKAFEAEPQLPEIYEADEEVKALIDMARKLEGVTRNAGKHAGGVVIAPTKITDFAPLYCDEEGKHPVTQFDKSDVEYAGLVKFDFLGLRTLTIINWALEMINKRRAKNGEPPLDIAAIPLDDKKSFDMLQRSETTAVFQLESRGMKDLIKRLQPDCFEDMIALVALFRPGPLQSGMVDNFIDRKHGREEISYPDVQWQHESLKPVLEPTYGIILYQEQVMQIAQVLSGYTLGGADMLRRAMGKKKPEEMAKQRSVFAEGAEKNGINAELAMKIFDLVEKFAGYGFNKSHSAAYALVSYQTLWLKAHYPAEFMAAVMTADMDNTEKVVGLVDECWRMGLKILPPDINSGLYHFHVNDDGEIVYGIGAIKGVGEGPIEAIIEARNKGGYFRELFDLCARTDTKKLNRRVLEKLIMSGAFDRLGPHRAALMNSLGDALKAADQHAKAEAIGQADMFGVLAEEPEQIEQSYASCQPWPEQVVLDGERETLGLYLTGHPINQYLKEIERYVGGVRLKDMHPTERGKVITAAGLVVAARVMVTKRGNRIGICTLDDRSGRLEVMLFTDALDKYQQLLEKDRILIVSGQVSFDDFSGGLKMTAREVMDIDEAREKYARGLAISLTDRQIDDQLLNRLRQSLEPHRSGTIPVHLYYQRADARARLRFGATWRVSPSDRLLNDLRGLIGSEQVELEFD
# Description: as §1
# DNA primase = DNA primase (UniProt P0ABS7)
# DNA primase, sequence (P0ABS7 whole entry): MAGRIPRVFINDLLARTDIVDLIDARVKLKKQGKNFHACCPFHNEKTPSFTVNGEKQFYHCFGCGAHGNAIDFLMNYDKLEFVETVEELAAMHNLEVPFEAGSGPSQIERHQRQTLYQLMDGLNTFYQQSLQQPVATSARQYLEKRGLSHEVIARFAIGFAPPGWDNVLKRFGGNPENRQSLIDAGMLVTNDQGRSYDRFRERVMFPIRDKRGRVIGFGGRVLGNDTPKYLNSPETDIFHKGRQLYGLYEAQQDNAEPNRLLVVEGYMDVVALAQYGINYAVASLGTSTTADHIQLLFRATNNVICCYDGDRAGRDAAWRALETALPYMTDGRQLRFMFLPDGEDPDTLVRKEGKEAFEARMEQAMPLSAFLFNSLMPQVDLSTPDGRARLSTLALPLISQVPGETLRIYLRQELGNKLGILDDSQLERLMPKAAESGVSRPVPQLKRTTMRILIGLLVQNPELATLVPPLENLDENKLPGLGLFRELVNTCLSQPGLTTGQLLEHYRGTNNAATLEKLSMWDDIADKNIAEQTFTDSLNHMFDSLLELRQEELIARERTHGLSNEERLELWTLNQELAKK
# Description: as §1
# GlmU = GlmU (UniProt A7ZTU1)
# GlmU, sequence (A7ZTU1 whole entry, looked up): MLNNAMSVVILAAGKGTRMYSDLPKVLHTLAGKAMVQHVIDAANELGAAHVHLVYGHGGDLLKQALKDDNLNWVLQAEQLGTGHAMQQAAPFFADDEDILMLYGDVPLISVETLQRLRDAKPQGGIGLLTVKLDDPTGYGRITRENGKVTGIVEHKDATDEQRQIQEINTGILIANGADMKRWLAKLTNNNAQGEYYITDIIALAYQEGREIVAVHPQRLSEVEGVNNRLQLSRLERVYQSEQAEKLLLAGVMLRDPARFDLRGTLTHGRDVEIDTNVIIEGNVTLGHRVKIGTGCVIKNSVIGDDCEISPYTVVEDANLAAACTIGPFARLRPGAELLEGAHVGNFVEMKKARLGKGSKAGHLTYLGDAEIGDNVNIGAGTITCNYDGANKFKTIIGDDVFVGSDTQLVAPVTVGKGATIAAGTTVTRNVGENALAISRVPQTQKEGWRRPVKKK
# Description: as §1
# Guanlyate kinase = Guanlyate kinase (UniProt Q0TBG1)
# Guanlyate kinase, sequence (Q0TBG1 whole entry): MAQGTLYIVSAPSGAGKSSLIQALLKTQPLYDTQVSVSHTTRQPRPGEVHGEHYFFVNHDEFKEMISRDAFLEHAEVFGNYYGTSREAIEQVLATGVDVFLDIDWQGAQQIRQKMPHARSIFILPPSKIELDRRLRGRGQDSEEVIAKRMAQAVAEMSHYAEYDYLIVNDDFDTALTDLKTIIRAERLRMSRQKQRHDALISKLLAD
# Description: as §1
# MurA = MurA (UniProt Q3YX52)
# MurA, sequence (Q3YX52 whole entry): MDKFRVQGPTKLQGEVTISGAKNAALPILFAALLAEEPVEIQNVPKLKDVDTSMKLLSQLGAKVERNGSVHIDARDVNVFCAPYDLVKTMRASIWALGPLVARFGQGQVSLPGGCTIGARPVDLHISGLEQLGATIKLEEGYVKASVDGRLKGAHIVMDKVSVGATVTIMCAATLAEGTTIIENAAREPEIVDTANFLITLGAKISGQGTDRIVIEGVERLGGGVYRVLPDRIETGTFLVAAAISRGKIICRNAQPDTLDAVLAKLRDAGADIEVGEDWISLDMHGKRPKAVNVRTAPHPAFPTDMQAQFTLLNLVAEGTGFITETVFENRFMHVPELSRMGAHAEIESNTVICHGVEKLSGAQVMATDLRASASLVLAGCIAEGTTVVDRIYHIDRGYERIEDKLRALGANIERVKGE
# Description: as §1
# RNA polymerase = test system: RNA polymerase
# Description: as §1
Structure (SMILES),relative enzymatic activity (DNA gyrase),relative enzymatic activity (DNA helicase),relative enzymatic activity (DNA ligase),relative enzymatic activity (DNA polymerase),relative enzymatic activity (DNA primase),relative enzymatic activity (GlmU),relative enzymatic activity (Guanlyate kinase),relative enzymatic activity (MurA),relative enzymatic activity (RNA polymerase)
CN(C)[C@@H]1C(=O)[C@H](C(N)=O)C(=O)[C@@]2(O)C(=O)[C@@H]3C(=O)c4c(O)cccc4[C@@](C)(O)[C@H]3C[C@@H]12,0.891 ± 0.31,0.615 ± 0.21,0.943 ± 0.033,0.874 ± 0.1,0.801 ± 0.02,1.03 ± 0.011,0.846 ± 0.13,0.379 ± 0.13,0.7359 ± 0.0054
CC(=O)Oc1ccc(Cl)c2cccnc12,0.756 ± 0.36,0.577 ± 0.29,0.965 ± 0.18,1.09 ± 0.17,0.8364 ± 0.0049,0.987 ± 0.052,0.892 ± 0.12,0.873 ± 0.19,0.7397 ± 0.0065
CN1C(=O)[C@]23CC4=CC=C[C@H](O)[C@H]4N2C(=O)[C@@]1(CO)SS3,0.669 ± 0.11,0.55 ± 0.14,1.06 ± 0.038,0.477 ± 0.68,0.859 ± 0.019,0.992 ± 0.012,0.947 ± 0.12,0.309 ± 0.13,0.838 ± 0.12
Cc1nc2c(=O)n(C)c(=O)nc-2n(C)n1,0.498 ± 0.2,0.6 ± 0.18,0.827 ± 0.053,1.04 ± 0.11,0.8 ± 0.023,0.927 ± 0.071,0.881 ± 0.045,0.131 ± 0.035,0.925 ± 0.15
O=[N+]([O-])c1ccc(N(CCO)CCO)c2c1no[n+]2[O-],1.22 ± 0.18,0.793 ± 0.094,1.49 ± 0.15,0.69 ± 0.21,0.559 ± 0.099,0.935 ± 0.067,0.448 ± 0.049,0.106 ± 0.026,0.679 ± 0.032
CN(C)[C@@H]1C(=O)C(C(N)=O)=C(O)[C@@]2(O)C(O)=C3C(=O)c4c(O)cccc4[C@](C)(O)[C@H]3C[C@@H]12,1.15 ± 0.25,0.475 ± 0.031,1.06 ± 0.1,1.11 ± 0.24,0.753 ± 0.025,1.05 ± 0.084,0.836 ± 0.089,0.144 ± 0.0081,0.809 ± 0.1
O=S(=O)(O)O.Oc1cccc2cccnc12,0.857 ± 0.31,0.653 ± 0.14,1.05 ± 0.1,1.34 ± 0.49,0.441 ± 0.18,0.987 ± 0.048,0.981 ± 0.14,0.768 ± 0.011,0.862 ± 0.094
[O-][n+]1ccccc1[S][Zn][S]c1cccc[n+]1[O-],0.849 ± 0.41,0.647 ± 0.14,1.08 ± 0.083,1.1 ± 0.13,0.788 ± 0.27,1.03 ± 0.0055,1.06 ± 0.052,0.109 ± 0.033,0.954 ± 0.052
CCn1cc(C(=O)[O-])c(=O)c2cc3c(cc21)OCO3.[K+],0.128 ± 0.074,0.576 ± 0.11,1.21 ± 0.081,1.08 ± 0.18,0.826 ± 0.033,0.959 ± 0.029,0.892 ± 0.14,0.798 ± 0.13,0.7827 ± 0.0058
CNC1C(O)C(OC2C(N)CC(N)C(OC3OC(C(C)O)C(O)C(O)C3N)C2O)OCC1(C)O (stereo unspecified),1.19 ± 0.12,0.447 ± 0.021,1 ± 0.031,1.37 ± 0.52,0.749 ± 0.25,0.973 ± 0.059,0.936 ± 0.045,0.77 ± 0.12,0.879 ± 0.05
Cc1c(N)nc([C@H](CC(N)=O)NC[C@@H](N)C(N)=O)nc1C(=O)N[C@H](C(=O)N[C@@H](C)[C@H](O)[C@@H](C)C(=O)N[C@@H](C(=O)NCCc1nc(-c2nc(C(=O)NCCC[S+](C)C)cs2)cs1)[C@@H](C)O)[C@@H](O[C@H]1O[C@H](CO)[C@H](O)[C@@H](O)[C@H]1O[C@H]1O[C@H](CO)[C@@H](O)[C@H](OC(N)=O)[C@@H]1O)c1cnc[nH]1,0.0494 ± 0.07,0.504 ± 0.71,1.121 ± 0.005,0.911 ± 0.2,0.801 ± 0.0016,1.06 ± 0.057,1.03 ± 0.061,0.787 ± 0.087,0.875 ± 0.077
O=C1C=C2C(=CCOC2O)O1 (stereo unspecified),0.0893 ± 0.13,0.409 ± 0.021,1.08 ± 0.17,0.547 ± 0.19,0.632 ± 0.14,0.811 ± 0.21,1.09 ± 0.049,0.0624 ± 0.018,0.56 ± 0.17
CCCCCCCCCCCCCCCC[n+]1ccccc1,1.17 ± 0.056,0.0233 ± 0.0026,0.134 ± 0.0094,0.0267 ± 0.011,0.341 ± 0.023,0.19333 ± 8.8e-05,0.0415 ± 0.016,0.0717 ± 0.02,0.617 ± 0.64
COP(=S)(OC)Oc1cc(Cl)c(Cl)cc1Cl,1.01 ± 0.21,0.105 ± 0.011,0.991 ± 0.28,1.39 ± 0.45,0.737 ± 0.2,1.09 ± 0.043,1.07 ± 0.027,0.585 ± 0.13,0.851 ± 0.025
CCCCCCCCCCCCCCCC[N+](C)(C)C.[Br-],1.21 ± 0.19,0.026 ± 0.0026,0.171 ± 0.036,0.0569 ± 0.0052,0.371 ± 0.042,0.235 ± 0.047,0.6144 ± 0.0056,0.0751 ± 0.018,0.162 ± 0.021
CN(C)[C@@H]1C(=O)[C@@H](C(N)=O)C(=O)[C@@]2(O)C(=O)[C@H]3C(=O)c4c(O)ccc(Cl)c4[C@@](C)(O)[C@H]3C[C@@H]12,0.69 ± 0.15,0.484 ± 0.12,0.931 ± 0.077,0.474 ± 0.67,0.778 ± 0.016,1.01 ± 0.018,0.879 ± 0.079,0.617 ± 0.21,0.739 ± 0.086
Oc1cc(Cl)ccc1Oc1ccc(Cl)cc1Cl,1.04 ± 0.057,0.187 ± 0.1,0.856 ± 0.26,0.495 ± 0.69,0.839 ± 0.013,1.113 ± 0.0014,1 ± 0.059,0.846 ± 0.081,0.935 ± 0.17
CCCCCCCCCCCCCCCC[n+]1ccccc1.[Cl-],1.22 ± 0.054,0.0141 ± 0.0023,0.581 ± 0.2,0.0538 ± 0.0068,0.3763 ± 0.00042,0.16 ± 0.039,0.2 ± 0.092,0.0629 ± 0.0016,0.2601 ± 0.0012
C[CH2][Hg][S]c1ccccc1C(=O)[O-].[Na+],0.069 ± 0.018,0.749 ± 0.37,1.12 ± 0.031,0.94 ± 0.3,0.649 ± 0.14,1.07 ± 0.093,1.03 ± 0.11,0.212 ± 0.01,0.959 ± 0.048
Cn1ncnc2c(=O)n(C)c(=O)nc1-2,0.373 ± 0.21,0.533 ± 0.13,1.08 ± 0.28,0.994 ± 0.056,0.758 ± 0.047,0.966 ± 0.021,0.88 ± 0.059,0.129 ± 0.027,0.587 ± 0.6
CN[C@H]1C[C@@H](N)[C@H](O)[C@@H](O[C@@H]2O[C@H](CO)[C@H](O)[C@@H]3O[C@@]4(O[C@H]23)O[C@H]([C@@H](N)CO)[C@H](O)[C@H](O)[C@H]4O)[C@@H]1O,0.984 ± 0.14,0.571 ± 0.16,0.95 ± 0.14,1.19 ± 0.24,0.883 ± 0.02,1.029 ± 0.0074,0.933 ± 0.098,0.86 ± 0.2,0.8209 ± 0.0048
O=[N+]([O-])C(Br)(CO)CO,0.108 ± 0.15,0.618 ± 0.27,0.897 ± 0.11,0.327 ± 0.015,0.596 ± 0.031,0.198 ± 0.059,0.943 ± 0.084,0.0632 ± 0.019,0.348 ± 0.045
Cc1c(N)nc([C@H](CC(N)=O)NC[C@@H](N)C(N)=O)nc1C(=O)N[C@H](C(=O)N[C@@H](C)[C@H](O)[C@@H](C)C(=O)N[C@@H](C(=O)NCCc1nc(-c2nc(C(=O)NCCC[S+](C)C)cs2)cs1)[C@@H](C)O)[C@@H](O[C@H]1O[C@H](CO)[C@H](O)[C@@H](O)[C@H]1O[C@H]1O[C@H](CO)[C@@H](O)[C@H](OC(N)=O)[C@@H]1O)c1c[nH]cn1,0.0451 ± 0.064,0.749 ± 0.38,1.26 ± 0.078,0.485 ± 0.028,0.878 ± 0.06,0.998 ± 0.07,0.96 ± 0.12,0.863 ± 0.16,0.866 ± 0.032
CC(=O)[O][Hg][c]1ccccc1,0.0283 ± 0.04,0.415 ± 0.038,1.16 ± 0.04,0.285 ± 0.017,0.749 ± 0.28,0.987 ± 0.21,3.32 ± 0.43,0.474 ± 0.35,0.462 ± 0.044
